Compound activity deposited in PubChem by National Center for Advancing Translational Sciences (NCATS).
GLP-1R inv ag = GLP-1 receptor (human) inverse agonism. HEK293 GLP-1R CRE-luciferase, luminescence, 24 h; GLP-1R form is constitutively active. 1.6% of 410,000 active. Potency, µM (series often up to 38.3 µM), for inactives: at the top dose activity change, negative = inhibition, hits mostly inhibitors. AID 624417. P43220; note: % is set by controls: 0 for no effect and ±100 for the full control effect; nearly all actives have a fitted effect of over 55% in size
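Stable HEK293 clone (constitutively active GLP-1R + cAMP-response luciferase); 200 cells/uL plated, 12 h pre-culture, compound 24 hr, 37 deg C/5% CO2; detection reagent 12 min RT; luminescence.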
GLP1R ag = GLP-1 receptor (human) agonism. AID 624172. P43220. HEK293 GLP-1R CRE-luciferase, luminescence, 4-6 h; cells express a hypersensitive GLP-1R form. 0.007% of 380,000 active. Potency, µM (highest dose often 45.6 µM), for the others: at the highest dose activation, hits mostly activators; note: % of control where 0% means no effect
PTHR1 ag = agonists of human PTHR1 parathyroid hormone receptor | Potency, µM (series often up to 115 µM), for the others: at the highest dose activation, hits mostly activators | 0.075% of 410,000 active | Q03431 | HEK293 GP2 PTHR1 cells, GloSensor cAMP luminescence, 1 h; note: nearly all actives have a fitted effect of over 55% in size
Target sequence (Q03431 whole entry, looked up): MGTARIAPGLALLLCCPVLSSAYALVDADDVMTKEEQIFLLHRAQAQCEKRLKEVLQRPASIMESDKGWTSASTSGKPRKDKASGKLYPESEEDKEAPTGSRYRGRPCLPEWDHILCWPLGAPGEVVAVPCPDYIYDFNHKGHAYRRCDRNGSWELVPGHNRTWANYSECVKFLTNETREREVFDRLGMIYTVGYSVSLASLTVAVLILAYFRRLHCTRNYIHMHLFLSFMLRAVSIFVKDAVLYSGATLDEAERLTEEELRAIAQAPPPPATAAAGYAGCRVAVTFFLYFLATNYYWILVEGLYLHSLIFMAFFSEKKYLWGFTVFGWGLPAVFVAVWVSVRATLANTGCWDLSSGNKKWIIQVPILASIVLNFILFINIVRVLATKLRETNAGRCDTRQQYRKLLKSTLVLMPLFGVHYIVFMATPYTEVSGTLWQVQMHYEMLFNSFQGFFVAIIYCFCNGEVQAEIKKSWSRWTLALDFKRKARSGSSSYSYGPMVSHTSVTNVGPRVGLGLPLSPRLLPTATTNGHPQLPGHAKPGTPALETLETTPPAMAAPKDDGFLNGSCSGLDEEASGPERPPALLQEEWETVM
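HEK-293-derived GP2 cells expressing PTHR1 and a GloSensor cAMP reporter, 3,000/well, plated overnight, given luciferin plus IBMX (each 0.5 mM as added) for 1 h at 37 °C, then compound for 1 h at 37 °C. Luminescence was read after 15 min at room temperature.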
GLP1R cytotox = cytotoxicity counter-screen for GLP-1 receptor inverse agonists; HEK293 cAMP-luciferase reporter cells, luminescence, 24 h; Potency, µM (titrated, usually from 38.3 µM), inactives show at the highest dose activity change, negative = inhibition, hits mostly inhibitors; 0.13% of 410,000 active;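 note: loss of luciferase light is scored as toxicity; % is set by controls: 0 for no effect and ±100 for the full control effect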
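Compound-treated cells are incubated 24 hr at 37 deg C under 5% CO2 after a 12 hour attachment period, then luciferase detection reagent is added and luminescence is measured following 12 min at room temperature; lowered signal indicates toxicity.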
Numbers without * were called inactive; i = inactive; ? = inconclusive; / = no result given; [ ] = remark or other dose. A selection: hits, their analogues and other compounds. The true share with any hit is near 1.7%. Calls come from the whole dose curve; as a rule, active = well fitted curve in the direction sought with a large enough effect; inconclusive = small, poorly fitted or top-dose-only effect, or another doubt; inactive = no such curve, though single readings can be large; an effect the other way counts as inactive or inconclusive. Potency is the fitted concentration of half-maximal effect.

SMILES | GLP-1R inv ag | GLP1R ag | PTHR1 ag | GLP1R cytotox
Cc1ccc(-c2nc3ccccc3c(=O)n2-c2cccc(O)c2)cc1 | 1.78µM* | 13.8% | i | -2.5%
COc1ccc(C2NCc3ccccc3-n3cccc32)cc1 (configuration not stated) | ? | -3.0% | -22.6% | 8.1%
CCOC(=O)[C@]12Cc3cc(C)ccc3[C@H]1N(Cc1ccccc1)C(=O)c1cc(F)c(F)cc12 | 11.2µM* | -31.5% | -49.6% | -26.8%
CCOc1ccc(-c2cc(C)[n+](CCc3ccc(OC)c(OC)c3)c(-c3ccc(OCC)cc3)c2)cc1 | 6.31µM* | 6.1% | -52.7% | ?
O=P1(c2ccccc2)Nc2ccccc2N1c1ccccc1 (configuration not stated) | 4.47µM* | 5.1% | i | -0.8%
CCCN(CCC)CCc1c[nH]c2ccccc12 | / | 3.1%[96 µM] | / | /
COc1ccc(OC)c(C[C@H](C)N)c1 | / | -4.2%[110 µM] | / | /
O=C(C1CCN(c2ncnc3c2nc2n3CCCCC2)CC1)N1CCN(c2cccc(Cl)c2)CC1 | 8.91µM* | -1.8% | -45.1% | ?
Cc1ccsc1C(=O)C1CCCN(Cc2cccc(-n3cccn3)c2)C1 (configuration not stated) | 7.94µM* | 21.2% | -0.2% | 4.3%
Nc1ccc2c(c1)C(=O)C(=O)c1ccccc1-2 | ? | -32.5% | -26.9% | 3.55µM*
Cc1ccsc1C(=O)C1CCCN(Cc2cccc(OCCO)c2)C1 (configuration not stated) | -9.9% | 11.0% | i | -13.2%
c1ccc(C2(N3CCCCC3)CCCCC2)cc1 | 5.8% | 4.2% | -16.6% | -0.7%
C/C(=N\NP(=S)(c1ccccc1)c1ccccc1)c1ccc(O)cc1O | 11.2µM* | 16.1% | -4.4% | 12.7%
C[C@@H]1CN([C@@H](C)CO)C(=O)c2c(c3ccccc3n2C)-c2ccccc2CO[C@H]1CN(C)C(=O)[C@H](C)c1ccccc1 | ? | -0.5% | -41.8% | -11.1%
Cc1ccc(NP(=O)(Oc2ccccc2F)Oc2ccccc2F)cc1C | ? | 1.1% | i | -28.2%
O=[N+]([O-])c1c(Cl)c(Cl)c(Cl)c(Cl)c1Cl | 15.8% | 7.4% | -23.9% | 0.0%
Cc1cccc(NP(=O)(Oc2ccccc2F)Oc2ccccc2F)c1 | 11.2µM* | -16.9% | -2.7% | ?
C=CCc1ccccc1OCCn1c(C2CC(=O)N(Cc3ccc(F)cc3)C2)nc2ccccc21 (configuration not stated) | ? | / | -18.1% | -17.8%
CCN(CC)c1nc2ccccc2nc1C(=O)Nc1cccc(C(C)=O)c1 | ? | / | -10.3% | -22.3%
CCCOP(=O)(OCCC)c1nc(-c2ccccc2)oc1NCc1ccccc1 | 10µM* | 7.9% | i | 9.6%
CNCC(O)c1ccc(OC(=O)C(C)(C)C)c(OC(=O)C(C)(C)C)c1 (configuration not stated) | 61.3% | ? | ? | -8.7%
COc1cc(CN2CCCC(C(=O)c3sccc3C)C2)cc(OC)c1O (configuration not stated) | 8.7% | -3.5% | i | 1.4%
O=C1C=C(c2c(O)ccc3ccccc23)c2ccccc2C1=O | ? | -5.4% | -34.3% | 10µM*
Fc1ccc(CCNCc2cccc(Cl)c2)cc1 | ? | 16.7% | 6.4%[57.5 µM] | -2.0%
O=c1c2ccccc2nc(-c2ccccc2Cl)n1-c1cccc(O)c1 | 0.891µM* | -0.8% | i | -4.7%
SMILES | GLP-1R inv ag | GLP1R ag | PTHR1 ag | GLP1R cytotox
CCOC(=O)N1CCC(NC(=O)c2ccc3c(c2)N(Cc2cccc(C)c2)C(=O)c2ccccc2S3(=O)=O)CC1 | ? | -3.6% | -21.3% | -15.6%
COc1c(C)cc(C(=O)C2CCCN(Cc3cccc(C)n3)C2)cc1C (configuration not stated) | 8.91µM* | -5.3% | -1.7% | -18.7%
Cc1c(CN2CCC(CO)(CCOc3ccccc3)CC2)[nH]c2c(Cl)cccc12 | 4.47µM* | 9.6% | i | ?
O=C1[O][Sb-]23[O]C(=O)C([O]2)C2[O][Sb-]4([O]C(=O)C([O]4)C1[O]3)[O]C2=O | / | 2.1% | / | /
COC(=O)C1=C(c2ccc(OC(F)(F)F)cc2)C[C@@H]2CC[C@H]1N2C(=O)NC1CCCCC1 | 12.6µM* | 1.9% | i | 8.7%
Cc1nc2ccc(NC(=O)c3cccc(S(=O)(=O)N(C)c4ccccc4)c3)cc2s1 | 5.62µM* | -32.1% | -32.6% | ?
COc1ccc(-n2c(O)c(/C=N/NS(=O)(=O)c3cccc([N+](=O)[O-])c3)c3ccccc3c2=O)cc1OC | -9.5% | 4.2% | -17.3% | 80.2%
CCCCCSc1cc(OC)c(CCNC)cc1OC | 3.98µM* | -6.5% | -2.6% | ?
